# Measured values as given in PubChem BioAssay (Tox21).
# Records with an inconclusive call do not appear. Active and inactive are the calls of the source. The call rests on the fitted dose curve; in most records, active means well fitted cell-killing curve with a large enough effect in the repeat runs (not every such curve was filed as active); inconclusive means weak or mixed curves, or effect the other way; inactive means no such curve, though single readings can be large or run the other way.
# Experiment: qHTS assay to identify small molecule antagonists of the farnesoid-X-receptor (FXR) signaling pathway - cell viability counter screen (AID 743221); further: nearly all actives have a fitted effect of over 50% in size
# Settings: FXR-bla HEK293T viability, CellTiter-Glo luminescence, 16 h; series mostly up to 62.6 µM; activity change, negative = cytotoxicity: at the top concentration
# From the text: National Center for Advancing Translational Sciences [NCATS]
# NIH Chemical Genomics Center [NCGC]
# U.S. Environmental Protection Agency [EPA]
# National Institutes of Environmental Health Sciences [NIEHS]
# National Toxicology Program [NTP]
# U.S. Food and Drug Administration [FDA]
# The farnesoid-X-receptor (FXR), a nuclear hormone receptor, is highly expressed in liver, intestine, kidney and adrenal cortex. Natural ligands of FXR are the bile acids (Cholic acid, Chenodeoxy cholic acid etc). FXR is an important regulator of diverse metabolic pathways, including the bile acid homeostasis, lipid and glucose metabolisms. FXR regulates the expression of target genes by binding either as a monomer or as a heterodimer with the retinoid X receptor (RXR). Numerous studies have reported that FXR exerts protective function during cholestasis, diabetes, liver regeneration, and cancer. To identify compounds that inhibit FXR signaling, GeneBLAzer FXR-UAS-bla HEK 293T cell line (Invitrogen, Carlsbad, CA) containing a beta-lactamase reporter gene under the control of a UAS response element was used to screen the Tox21 10K compound library. The cytotoxicity of the Tox21 compound library against the FXR-bla cell line was tested in parallel by measuring the cell viability using CellTiter-Glo assay in the same wells.
# Tox21 Assay Protocol Summary:
# FXR-bla cells were dispensed at 5000 cells/5uL/well in 1536-well black wall/clear bottom plates using a Multidrop Combi (Thermo Fisher Scientific, Waltham, MA) dispenser. After the assay plates were incubated at 37 C and 5% CO2 for 5 h, 23 nL of compounds dissolved in DMSO, positive controls or DMSO only was transferred to the assay plate by a Pintool station (Kalypsys, San Diego, CA), followed by addition of 1 uL Chenodeoxycholic acid (50 uM, final concentration in the wells). The assay plates were incubated at 37C for 16 h. After 1 uL of LiveBLAzerTM B/G FRET substrate was added using a Bioraptr Flying Reagent Dispenser (FRD) workstation (Beckman Coulter, Indianapolis, IN), the plates were incubated at room temperature for 2 h, and fluorescence intensity was measured by an Envision plate reader (PerkinElmer, Shelton, CT). For cell viability readout that measures cytotoxicity, 4uL/well of CellTiter-Glo reagent was added into the assay plates using a Bioraptr FRD. After 30 min incubation at room temperature, the luminescence intensity in the plates was measured using a ViewLux plate reader (PerkinElmer).
# On the % scale 0 is the no-effect control and ±100 the full control effect.
Structure (SMILES),"activity change, negative = cytotoxicity",Potency
[O-][Br+2]([O-])O,-0.083% (inactive),
C[N+]1(C)CCCCC1,9.32% (inactive),
CCCCS(=O)(=O)Cl,-2.36% (inactive),
O=CCCl,10.3% (inactive),
O=C(CCl)NCO,-21.5% (inactive),
CCN1CCCC1CNC(=O)C(O)(c1ccccc1)c1ccccc1 (stereo not given),-0.389% (inactive),
O=C1CCCCC1Cl (stereo not given),-1.47% [at 81.1 µM] (inactive),
CCC(C)(C#N)N=NC(C)(C#N)CC (stereo not given),-0.581% (inactive),
O=C(O)C(F)(F)C(F)(F)C(F)(F)C(F)(F)C(F)(F)C(F)(F)F,-2.71% (inactive),
CC(C)c1ccc(O)cc1,11.2% (inactive),
CC1=C2[C@H]3OC(=O)[C@@H](C)[C@@H]3CC[C@@]2(C)C=CC1=O,5.09% (inactive),
CCCOc1nn(C(=O)NS(=O)(=O)c2ccccc2C(=O)OC)c(=O)n1C,7.08% (inactive),
C=C1CC[C@@]2(O)[C@H]3Cc4ccc(O)c5c4[C@@]2(CCN3CC2CC2)[C@H]1O5,-7.11% (inactive),
CCOC(=O)COc1ccc(Cl)cc1Cl,-1.41% (inactive),
O=C(O)CBr,2.41% (inactive),
Cc1ccc2c(c1)C1CN(C)CCC1N2 (stereo not given),-9.11% [at 29.1 µM] (inactive),
CC(C)[C@]12CC(=O)[C@H](C)[C@H]1C2,18% (inactive),
N=C(N)[Se],-0.71% [at 81.1 µM] (inactive),
C/C(=N\NC(=O)Nc1cc(F)cc(F)c1)c1ncccc1C(=O)O,0.407% (inactive),
CN=CNc1ccc(C)cc1C,8.44% (inactive),

Structure (SMILES),"activity change, negative = cytotoxicity",Potency
O=C(Cl)C(Cl)(Cl)Cl,-0.545% [at 81.1 µM] (inactive),
CC(C)C(C)(N)C#N (stereo not given),-0.267% (inactive),
CC(O)CCl (stereo not given),21% (inactive),
O=C(Cl)OCc1ccccc1,-0.222% [at 81.1 µM] (inactive),
COc1ccc(C=O)cc1O,-11.6% [at 81.1 µM] (inactive),
COc1ccccc1OC,-0.837% (inactive),
CCOP(=S)(OCC)SCCl,10.2% (inactive),
ClCC1CO1 (stereo not given),2.48% (inactive),
Nc1c(Cl)c(F)nc(OCC(=O)O)c1Cl,8.24% (inactive),
CC(=O)CN(CC(C)=O)N=O,8.58% (inactive),
Clc1nc(Cl)nc(Nc2ccccc2Cl)n1,-0.657% (inactive),
CCC(=O)c1ccc(Cl)cc1,6.94% (inactive),
CS(=O)(=O)c1ccc(C(=O)C2C(=O)CCCC2=O)c(Cl)c1COCC(F)(F)F,9.73% (inactive),
O=P(O)(O)CN(CP(=O)(O)O)CP(=O)(O)O,-6.08% [at 29.1 µM] (inactive),
COc1cccc(C=O)c1,16.1% (inactive),
CC(C)(O)C(Cl)(Cl)Cl,11.6% (inactive),
C=CCCC#N,6.14% (inactive),
CC(C)(C)c1cc(O)ccc1O,,inactive
C[C@@H](N)[C@@H](O)c1ccccc1,-2.07% (inactive),
COC(=O)[C@@H](N)CCCN/C(N)=N/[N+](=O)[O-],0.597% (inactive),
